Inconclusive results are not listed. Where a call stands in place of a potency, no number is given. Active and inactive are the calls of the source. Calls come from the whole dose curve; as a rule, active = well fitted inhibition curve with a large enough effect; inconclusive = small, poorly fitted or top-dose-only effect; inactive = no such curve, though single readings can be large or run the other way.
Assays:
[1] = test system: Zika virus NS2B-NS3 protease (unlinked complex); assay: Primary screen GU Rhodamine qHTS for Zika virus inhibitors: Unlinked NS2B-NS3 protease assay (AID 1347159); settings: Recombinant ZIKV NS2B-NS3 protease, Rhodamine110 substrate fluorescence; series mostly up to 107 µM; note: nearly all actives have a fitted effect of over 60% in size
Procedure, shortened: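 Percent inhibition came from the 15-min rise in Rhodamine110 fluorescence (1.5 microM substrate, ~15% conversion), normalized to no-inhibitor and no-enzyme wells and Hill-fitted. Unlinked protease, 25 nM, pH 8.0 Tris buffer; compounds up to 114 microM, 15-min preincubation.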

[2] = test system: Zika virus NS2B-NS3 protease (linked construct); assay: Primary screen NINDS Rhodamine qHTS for Zika virus inhibitors (AID 1347160); settings: purified NS2B-NS3 protease, Rhodamine110 substrate fluorescence; series mostly up to 33.1 µM; note: nearly all actives have a fitted effect of over 55% in size
Procedure, shortened: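 Rhodamine110-peptide cleavage (1.5 µM substrate) by 25 nM linked NS2B-NS3 enzyme at pH 8.0 (Tris, Tween 20), after 15 min RT preincubation with compounds; 15-min fluorescence change normalized to controls and Hill-fitted.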

SMILES | Potency [1] | Potency [2]
COc1ccnc(CCc2nc3ncccc3[nH]2)c1 | inactive | inactive
C=C1CC[C@@]2(OC1)O[C@H]1CC3[C@@H]4CC=C5C[C@H](O[C@H]6OC[C@@H](O)C(O)[C@@H]6O[C@@H]6O[C@@H](C)[C@H](O)[C@@H](O[C@@H]7O[C@H](CO)[C@@H](O)[C@H](O)[C@H]7O)[C@H]6O)C[C@@H](O)[C@]5(C)C4CC[C@]3(C)[C@H]1[C@@H]2C (stereo partly drawn) | inactive | inactive
COc1cc(C2CC(=O)Nc3c2cc(Br)c2ccccc32)cc(OC)c1OC (stereo not drawn) | inactive | inactive
CCC/C=C1\OC(=O)C2=C1CCC(O)C2O (stereo not drawn) | inactive | inactive
CC[C@@H](C)[C@H](N)C(=O)N1Cc2ccccc2C1 | inactive | inactive
C=C1C[C@]23C[C@H]1CC[C@H]2[C@]1(C)CC[C@H](O)[C@@](C)(C(=O)O)[C@H]1[C@@H]3C(=O)O | inactive | inactive
COC1OC(O)C2(CCC3(O2)C(C)CC2OC(=O)C4(C)CCCC3(C)C24)C1O (stereo not drawn) | inactive | inactive
CC1(C)CC[C@]2(C(=O)O[C@@H]3O[C@H](CO[C@@H]4O[C@H](CO)[C@@H](O)[C@H](O)[C@H]4O)[C@@H](O)[C@H](O[C@@H]4O[C@H](CO)[C@@H](O)[C@H](O)[C@H]4O)[C@H]3O)[C@H](O)C[C@]3(C)C(=CCC4[C@@]5(C)CC[C@H](O[C@@H]6OC[C@@H](O)[C@H](O)[C@H]6O)[C@@](C)(C(=O)O)C5CC[C@]43C)[C@@H]2C1 (stereo partly drawn) | inactive | inactive
Cc1nc2ccccc2c(-c2ccc3c4c(ccnc24)CCO3)c1[C@H](OC(C)(C)C)C(=O)O | inactive | inactive
